AmpC detergent = qHTS Inhibitors of AmpC Beta-Lactamase (assay with detergent). AmpC hydrolysis of nitrocefin, absorbance 480 nm, 0.01% Triton. Potency, µM (top dose mostly 114 µM), inactives show top-dose activity change, negative = inhibition, most hits filed as inhibitors. 370,000 compounds, 0.041% hits;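 note: 0% = no-compound wells and -100% = no-enzyme wells; nearly all actives have a fitted effect of over 25% in size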
Target sequence (P00811 whole entry, looked up): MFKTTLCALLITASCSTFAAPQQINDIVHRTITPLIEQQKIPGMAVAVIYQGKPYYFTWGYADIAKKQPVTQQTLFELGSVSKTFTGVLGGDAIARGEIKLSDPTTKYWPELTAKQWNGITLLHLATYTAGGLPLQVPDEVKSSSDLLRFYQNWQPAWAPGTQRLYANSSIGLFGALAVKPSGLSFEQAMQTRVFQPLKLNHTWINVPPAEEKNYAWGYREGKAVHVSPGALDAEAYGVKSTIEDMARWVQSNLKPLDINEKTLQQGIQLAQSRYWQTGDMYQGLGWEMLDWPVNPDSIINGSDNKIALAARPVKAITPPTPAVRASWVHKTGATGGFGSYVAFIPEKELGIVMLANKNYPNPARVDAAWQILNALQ
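AmpC (5.3 nM in the dispensed reagent) in 20 mM phosphate pH 7.0 with 0.01% (detergent screen) or 0.0001% Triton X-100 was preincubated with compounds for 15 min at room temperature. Nitrocefin was then added from an 800 uM solution, and hydrolysis was followed at 480 nm.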
RE007 growth inh = qHTS Assay for Inhibitors of the HIV-1 protein Vpr; S. pombe RE007 Vpr strain, BacTiter-Glo ATP luminescence, 24 h; Potency, µM (top dose mostly 92.2 µM), without a hit: at the top dose activity change, negative = less growth, usual class: inhibitors; 360,000 compounds, 0.21% hits; active = well fitted falling curve with a large enough effect; inconclusive = small, poorly fitted or top-dose-only effect; inactive = no such curve, though single readings can be large or run the other way; note: % is set by controls: 0 for no effect and ±100 for the full control effect; nearly all actives have a fitted effect of over 50% in size
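Fission yeast strain RE007, carrying one chromosomally integrated HIV-1 vpr copy, was seeded at OD 0.01 in PMG+AL medium with 23 nL pinned compound. After 24 h at 30 °C and 99% humidity, viability was read by BacTiter-Glo luminescence.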
Tb PYK inh = qHTS of Trypanosoma Brucei Inhibitors; pyruvate kinase (Trypanosoma brucei), Q57TT1; AID 624173, 2012; TbPYK enzyme, Kinase-Glo Plus ATP luminescence, 45 min; 410,000 compounds, 0.12% hits; Potency, µM (doses to about 76.8 µM), for inactives: at the top dose activity, negative = inhibition, hits mostly inhibitors; note: % is set by controls: 0 for no effect and ±100 for the full control effect; nearly all actives have a fitted effect of over 50% in size
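Quantitative HTS: titrated library compounds versus trypanosomal pyruvate kinase in TEA buffer (pH 7.2) containing KCl, MgCl2, BSA and Tween-20. Reactions were initiated with ADP, 130 uM final. Kinase-Glo Plus luminescence was read after 45 min at RT.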
Sm TGR block = qHTS Assay for the Inhibitors of Schistosoma Mansoni Peroxiredoxins; 360,000 compounds, 3% hits; purified TGR, DTNB reduction, TNB absorbance 405 nm; Schistosoma mansoni thioredoxin glutathione reductase (TGR), Q962Y6; Potency, µM (top dose mostly 114 µM), without a hit: at the top dose activity change, negative = inhibition, most hits filed as inhibitors; note: % is set by controls: 0 for no effect and ±100 for the full control effect; nearly all actives have a fitted effect of over 60% in size
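TGR 20 nM + NADPH 100 uM (dispensed conc.), cpd preinc 15 min RT; start with NADPH (500 uM addition) then DTNB (15 mM addition). Kinetic TNB absorbance, 405 nm filter. Four-parameter Hill fit across titration.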
SARS PLpro yeast = qHTS of Yeast-based Assay for SARS-CoV PLP. Potency, µM (top dose mostly 32.9 µM), without a hit: at the highest dose activity, positive = growth rescue, usual class: activators. S. cerevisiae expressing SARS-CoV PLpro, growth rescue. 330,000 compounds, 0.19% hits. AID 485353, 2010; calls by dose curve; note: 0% is about no effect; nearly all actives have a fitted effect of over 55% in size
AmpC no deterg = qHTS Inhibitors of AmpC Beta-Lactamase (assay without detergent) | P00811 | AmpC nitrocefin hydrolysis, absorbance 480 nm, 0.0001% Triton | Potency, µM (top dose mostly 57.1 µM), without a hit: at the highest dose activity change, negative = inhibition, hits mostly inhibitors | 330,000 compounds, 0.52% hits | AID 485341, 2010;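 note: plate controls were no compound for no effect and no enzyme for full effect; nearly all actives have a fitted effect of over 20% in size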
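20 mM phosphate pH 7.0 + 0.01% (detergent screen) or 0.0001% Triton X-100; 5.3 nM AmpC reagent; cpd preinc 15 min RT; nitrocefin (800 uM stock) to start; A480 q20 s × 4 min; Activity was normalised to no-enzyme and no-compound control wells.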
* hit, by the source's call; ? = inconclusive; · = not tested or not shown; [ ] = another dose, or the depositor's remark. Sampled rows, rich in hits. Any-hit rate of the full collection: about 3.3%. Unless noted, calls come from the whole dose curve; as a rule, active = well fitted curve in the direction sought with a large enough effect; inconclusive = small, poorly fitted or top-dose-only effect, or another doubt; inactive = no such curve, though single readings can be large; an effect the other way counts as inactive or inconclusive. Potency is the fitted concentration of half-maximal effect.

SMILES	AmpC detergent	RE007 growth inh	Tb PYK inh	Sm TGR block	SARS PLpro yeast	AmpC no deterg
CC(=O)CCc1oc2c([N+](=O)[O-])cccc2c1-c1ccc(C)o1	-1.0%	-14.0%	-8.0%	11.2µM*	-5.0%	38.8%
CC(=O)c1ccc(/C=C/c2nc3ccccc3n2C)o1	2.4%	?	-15.5%	3.55µM*	-1.6%	-3.6%
O=C(CSc1nnc(-c2ccc(Cl)cc2)n1Cc1ccco1)Nc1ccc2c(c1)OCCO2	-17.3%	-17.5%	-4.1%	25.1µM*	10.1%	-31.2%
Cc1ccc(-n2cc(-c3ccccc3)c3c(NC4CCCC4)ncnc32)cc1	6.7%	·	-5.2%	0.2%	·	·
COc1ccc(-n2sc3ccccc3c2=O)cc1	·	-86.9%	11.2µM*	·	·	·
Cc1ccc(C)c(/C(O)=C2/C(=O)C(=O)N(CCN3CCOCC3)C2c2ccco2)c1 (stereo not given)	10.1%	-4.1%	4.1%	20µM*	-0.5%	131.6%
CC(C)c1ccc(CNc2ccc3c(c2)ncn3C)cc1	3.1%	-19.2%	0.5%	5.2%	-2.5%	21.1%
Cc1ccc(S(=O)(=O)N(C(=O)c2ccncc2)c2ccc(OC(=O)c3ccncc3)c3ccccc23)cc1	?	-11.4%	-20.5%	20µM*	-15.2%	114.4%
CCc1ccc(OC(=O)c2sc3ncn(Cc4cccc(F)c4)c(=O)c3c2C)cc1	-6.1%	·	2.8%	6.8%	·	·
CCCNC(=O)Cn1sc2nc(C)cc(C)c2c1=O	79.4µM*	?	?	?	-7.8%	?
Cc1cccc(C(=O)NNc2ncnc3c2cnn3-c2ccc(C)cc2C)c1	3.3%	·	-12.7%	-2.8%	·	·
CCOc1ccc(NS(=O)(=O)c2ccc3[nH]cc(C(=O)N4CCCCCC4)c(=O)c3c2)cc1	6.9%	·	0.0%	3.4%	·	·
COc1cc(CN2CCN(Cc3ccco3)CC2)cc(OC)c1	3.4%	1.8%	22.9%	-13.8%	-0.3%	-11.8%
COc1ccc(C(=O)CCN2CCc3cc(OC)c(OC)cc3C2)cc1	?	25.1µM*	-8.7%	?	-1.8%	-23.3%
COc1cccc(CNc2ccc(N3CCCCC3)cc2)c1OC	5.2%	-0.3%	-16.3%	25.1µM*	-6.6%	-4.5%
CCC(CC)C(=O)Nc1nnc2n1CCS2	5.2%	·	1.0%	5.7%	·	·
CC(NC(=O)CCl)c1ccccc1Br (stereo not given)	3.2%	0.0%	5.4%	15.8µM*	12.9%	-13.1%
COc1ccc(-n2c(CN3CCC(C(N)=O)CC3)nc3ccc([N+](=O)[O-])cc3c2=O)c(OC)c1	-1.8%	7.7%	-0.2%	44.7µM*	5.5%	-40.1%
Cc1cc(C)cc(NC(=O)Cn2c(SCc3cc(C)ccc3C)nc3ccncc32)c1	-23.4%	·	·	-6.0%	6.8%	?
COc1cccc(N2C(=O)CC(Sc3nc(C)cc(C)n3)C2=O)c1 (stereo not given)	?	-6.4%	-5.4%	-19.7%	-8.2%	-5.8%
O=C(CN1CCN(Cc2ccccc2)CC1)N/N=C/C=C/c1ccco1	-18.8%	10.2%	-13.9%	?	-6.0%	-11.5%
O=c1c(CCc2ccccc2)nc2cnc(N3CCNCC3)nc2n1CCc1ccccc1	·	·	-7.6%	·	·	·
O=C(COC(=O)c1cc(-c2ccc(Cl)s2)nc2ccccc12)NCc1ccco1	-2.4%	0.4%	-16.0%	7.94µM*	-27.6%	127.9%
CSc1ccccc1NC(=O)COC(=O)/C=C/c1ccco1	·	-29.0%	2.8%	·	-5.0%	-14.7%
COc1ccc(NC(=O)c2c(NCc3ccc(C)o3)sc3c2CCCCC3)c(OC)c1	-10.3%	·	?	2.82µM*	·	·
SMILES	AmpC detergent	RE007 growth inh	Tb PYK inh	Sm TGR block	SARS PLpro yeast	AmpC no deterg
C[C@H]1NCc2cc(-c3ccc4c(=O)c(C(=O)O)cn(C5CC5)c4c3OC(F)F)ccc21	·	·	0.0%	·	·	·
N#CC(C#N)=C1C=CC=CN1/C(=C\c1ccccc1)C(=O)c1cccs1	-13.9%	-7.0%	-24.7%	0.282µM*	-41.0%	5.3%
CCOC(=O)CCCCC(=O)c1[nH]c(=O)[nH]c1CSc1nc(C)cc(C)n1	-10.1%	-2.5%	-18.6%	8.1%[11.4 µM]	-1.5%	-3.4%
Cc1cc(C)cc(NC(=O)C2C3C=CC4(O3)C2C(=O)N(CCCN2CCCCC2)C4C(=O)NC2CCCCC2)c1 (stereo not given)	?	-4.1%	7.2%	-11.3%	-6.7%	-2.7%
Cc1cc(-c2ccccc2)nc2cc(C(=O)Nc3cc(C(F)(F)F)ccc3Cl)nn12	13.0%	·	-5.4%	-0.3%	·	·
CN1CC(=O)N(CC(=O)Nc2ccc(N(C)C)cc2)c2ccccc2C1=O	0.8%	16.6%	-23.2%	50.1µM*	·	·
O=C(Cc1ccc(-n2c(=O)c3sccc3n(CC(=O)Nc3ccccc3)c2=O)cc1)NCc1ccco1	3.4%	4.6%	-1.4%	-3.1%	-0.2%	-20.0%
COCCn1c(=NC(=O)CCS(=O)(=O)c2ccccc2)sc2cc(F)ccc21	2.5%	2.4%	-1.3%	39.8µM*	-1.3%	34.3%
O=C1Nc2ccccc2Oc2cc(Oc3ccccc3)ccc21	-1.8%	·	-6.7%	-1.5%	3.7%	10µM*
O=C(NCC(c1ccco1)S(=O)(=O)c1cccs1)c1ccc(C(F)(F)F)cc1 (stereo not given)	13.2%	·	8.3%	4.47µM*	·	·
CC(=O)Nc1ccc2nc(CN3CCN(Cc4ccc(F)cc4)C(CCO)C3)ccc2c1 (stereo not given)	-6.8%	-3.3%	-2.0%	25.1µM*	0.4%	35.7%
O=C(Nc1ccc(S(=O)(=O)N(Cc2ccccc2)c2ccccc2)cc1)c1ccc(F)cc1	23.2%	·	-0.8%	2.0%	·	·
COc1ccc2c(c1)c(=O)c(C(=O)c1ccc(C)c(C)c1)cn2CC(=O)Nc1ccc2c(c1)OCCO2	12.6%	·	-0.8%	6.7%	·	·
COCCCNC(=O)CCC(=O)N1Cc2ccccc2Oc2ncccc21	13.0%	·	-2.3%	-2.3%	·	·
Cc1ccc(N2C(=O)[C@@H]3[C@H](C2=O)C2CCCN2[C@@H]3C(=O)c2ccccc2)cc1 (stereo not given in full)	-2.6%	-21.7%	-17.7%	31.6µM*	-1.0%	6.2%
O=[N+]([O-])c1ccc(C=NNC(=S)NN=Cc2ccc([N+](=O)[O-])cc2)cc1	·	-6.4%	1.2%	·	·	·
